Results from PubChem BioAssay (NCATS).
“And” between values parts separate entries of the source, which are not always exact repeats. Equal values may be shown once. Results filed as inconclusive are left out. A structure can be active in one record and inactive in another. The source made the active and inactive calls. Unless noted, calls follow the shape of the full dose curve.

Legend:
[1] = AP1 Signaling Pathway (AID 357; active = well fitted curve in either direction with a large enough effect, not every such curve was filed as active;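 also: ME-180 reporter cells stimulated with EGF at its EC50 level; % is scaled to controls: 0 for no effect and ±100 for the full control effect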); conditions: ME-180 (cervical carcinoma) AP-1-bla reporter, EGF-induced, beta-lactamase ratio, 5 h
Outline: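 Cells are seeded overnight, exposed to compound titrations and an EC50 level of EGF for 5 hours at 37 °C, then loaded with CCF4 dye for 2.5 hours. Beta-lactamase activity under the AP-1 element is read as a blue/green ratio.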

[2] = Cell Viability - BJ (AID 421); conditions: BJ fibroblast viability, qHTS;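 also: potency is read from the fitted curve at half-maximal effect; cells exposed to compound for 40 hours at 37 °C before readout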
Outline: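 Cytotoxicity in human BJ foreskin fibroblasts is scored as loss of cellular ATP after a 40-hour exposure, measured by luciferase luminescence. Controls are DMSO and 100 uM tamoxifen.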

[3] = Cell Viability - Jurkat (AID 426;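 active = dose-dependent loss of cell ATP signal giving a full or clear fitted curve, ranked by lower potency value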;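 also: potency is read from the fitted curve at half-maximal effect; cells exposed to compound for 40 hours at 37 °C before ATP read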); conditions: qHTS
Outline: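 qHTS, 1536-well; Jurkat E6-1, 5000 cells/well, complete medium; cpd 40 hr, 37 °C; CellTiter-Glo 20 min RT; luminescence. AC50 by Hill fit.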

[4] = Cell Viability - Hek293 (AID 427;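 active = compounds whose dose-response curve shows a full or clear partial loss of cell viability, called from curve shape rather than a numeric limit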;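 also: potency is read from the fitted curve at half-maximal effect; cells exposed to compound for 40 hours at 37 °C before reading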); conditions: qHTS
Outline: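 qHTS, human embryonic kidney (adenovirus-transformed) cells; 40 hr cpd, 37 °C; CellTiter-Glo ATP luminescence. Norm: DMSO = 0, 100 uM tamoxifen = 100% inhibition. Hill-fit AC50.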

[5] = Cell Viability - HepG2 (AID 433); conditions: qHTS;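 also: potency is read from the fitted curve at half-maximal effect; potency for ATP loss meaning cytotoxicity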
Outline: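 HepG2 hepatocellular carcinoma cells (1500/well) were treated with compounds for 40 h at 37 °C in complete medium; intracellular ATP was read by CellTiter-Glo luminescence. Data were normalized to DMSO and 100 uM tamoxifen, and AC50 came from Hill fits.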

[6] = Cell Viability - MRC5 (AID 434); conditions: MRC5 lung fibroblast viability, qHTS;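 also: potency is read from the fitted curve at half-maximal effect; potency reflects cytotoxicity seen as loss of intracellular ATP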
Outline: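 MRC5 normal human lung fibroblasts (1500/well) were treated with compounds for 40 hr at 37 °C in complete medium, and viable cells were measured as intracellular ATP by CellTiter-Glo luminescence. AC50 came from Hill fits, normalized to DMSO and 100 uM tamoxifen.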

[7] = Cell Viability - SK-N-SH (AID 435); conditions: SK-N-SH neuroblastoma cell viability qHTS;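 also: potency is read from the fitted curve at half-maximal effect; compound exposure lasted 40 h at 37 °C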
Outline: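 SK-N-SH human neuroblastoma cells (1500/well) were exposed to compounds in complete medium for 40 h at 37 °C, and intracellular ATP was then measured by CellTiter-Glo luminescence. AC50 was taken from Hill fits, normalized to DMSO and 100 uM tamoxifen.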

[8] = NFAT Signaling Pathway (AID 444; active = well fitted curve in either direction with a large enough effect, not every such curve was filed as active;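 also: carbachol stimulus at about its EC50 of 1 µM final; % is scaled to controls: 0 for no effect and ±100 for the full control effect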); conditions: Jurkat NFAT-bla M1, carbachol, beta-lactamase ratio, 5 h; at 38 µM (top of the series) unless noted
Outline: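 Jurkat cells carrying an NFAT-driven β-lactamase reporter and co-transfected muscarinic M1 receptor were treated with compound plus carbachol (1 uM final, an EC50 level) for 5 h at 37 °C. CCF4 loading followed for 1 h at RT; 460/530 nm ratio gave %activity.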

[9] = molecular target: Cytochrome P450 1A2 (Homo sapiens) (UniProt P05177); assay: p450-cyp1a2 (AID 410); conditions: recombinant CYP1A2, luciferin-ME demethylation, luminescence; series mostly up to 57 µM; also: potency is read from the fitted curve at half-maximal effect;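 as to activity change, negative = inhibition: -100% = full effect of reference inhibitor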
Cytochrome P450 1A2 (Homo sapiens), sequence (P05177 whole entry, looked up): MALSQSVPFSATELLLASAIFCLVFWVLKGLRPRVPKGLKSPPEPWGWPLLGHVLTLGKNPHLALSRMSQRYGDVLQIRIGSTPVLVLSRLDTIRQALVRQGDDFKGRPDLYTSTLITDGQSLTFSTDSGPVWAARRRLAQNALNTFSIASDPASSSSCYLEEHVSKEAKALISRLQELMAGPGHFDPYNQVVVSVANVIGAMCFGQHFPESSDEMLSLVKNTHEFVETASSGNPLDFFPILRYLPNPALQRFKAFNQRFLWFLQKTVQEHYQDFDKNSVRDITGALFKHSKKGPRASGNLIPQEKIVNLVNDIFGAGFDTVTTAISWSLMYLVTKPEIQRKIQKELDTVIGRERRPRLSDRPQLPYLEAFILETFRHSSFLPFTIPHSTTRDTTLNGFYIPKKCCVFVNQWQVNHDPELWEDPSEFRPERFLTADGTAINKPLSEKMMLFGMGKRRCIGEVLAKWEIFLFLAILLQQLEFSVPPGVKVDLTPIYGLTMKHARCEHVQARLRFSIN
Outline: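 Luminescent readout of luciferin formed from Luciferin-ME by human CYP1A2; data normalized against complete inhibition by 57 uM furafylline. Enzyme 20nM, substrate 100uM at Km, 100mM KPO4 buffer, 60 min reaction at room temperature.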

Oc1ccccc1O
activity change, negative = inhibition ([1]; at 38 µM (top of the series)): -9.38% (inactive)
Potency [2]: > 92 µM (inactive)
Potency [3]: 3.17 µM (active)
Potency [4]: 30.1 µM (active)
Potency [5]: > 92 µM (inactive)
Potency [6]: > 92 µM (inactive)
Potency [7]: > 92 µM (inactive)
activity change, negative = inhibition [8]: 1.49% (inactive)

COc1cccc(C(=O)NCCN2CCN(c3ccc(Cl)cc3)CC2)c1
activity change, negative = inhibition ([1]; at 38 µM (top of the series)): -7.5% (inactive)
activity change, negative = inhibition [8]: 2.58% (inactive)

Cc1ccc(O)c(N=Nc2ccccc2)n1
activity change, negative = inhibition ([1]; at 38 µM (top of the series)): 17.2% (inactive)
activity change, negative = inhibition [8]: -10.8% (inactive)

COc1ccccc1N1CCN(CCN(C(=O)c2ccc(I)cc2)c2ccccn2)CC1
activity change, negative = inhibition ([1]; at 38 µM (top of the series)): -13.6% (inactive)
activity change, negative = inhibition [8]: -16.4% (inactive)

C[N+]1(C)CCC(OC(=O)C(c2ccccc2)c2ccccc2)CC1
activity change, negative = inhibition ([1]; at 38 µM (top of the series)): 10.3% (inactive)
Potency [9]: 10 µM (active) and inactive
activity change, negative = inhibition [8]: -75% (active)

COc1ccc(/C=C/C(=O)Nc2ccccc2C(=O)O)cc1OC
activity change, negative = inhibition ([1]; at 17.2 µM (top of the series)): -28.6% (inactive)
activity change, negative = inhibition [8]: 22.7% [at 17.2 µM] (inactive)

NCCNC(=O)c1ncsc1-c1cccc(F)c1
activity change, negative = inhibition ([1]; at 38 µM (top of the series)): 0.181% (inactive)
activity change, negative = inhibition [8]: -3.73% (inactive)

O=C1NC(O)=NC1(c1ccccc1)c1ccccc1
activity change, negative = inhibition ([1]; at 38 µM (top of the series)): 1.51% (inactive)
activity change, negative = inhibition [8]: -13.5% (inactive)

Nc1nc(Cl)nc2c1ncn2[C@@H]1O[C@H](CO)[C@@H](O)[C@H]1O
activity change, negative = inhibition ([1]; at 17.2 µM (top of the series)): 0.568% (inactive)
activity change, negative = inhibition [8]: 22.4% [at 17.2 µM] (inactive)

O=C(O)c1cc([N+](=O)[O-])ccc1NCCCc1ccccc1
activity change, negative = inhibition ([1]; at 38 µM (top of the series)): -8.1% (inactive)
activity change, negative = inhibition [8]: 5.3% (inactive)

O=S(=O)(c1cccc2c(I)cccc12)N1CCCNCC1
activity change, negative = inhibition ([1]; at 38 µM (top of the series)): 5.61% (inactive)
Potency [9]: 10 µM (active)
activity change, negative = inhibition [8]: -18.6% (inactive)

O=c1cc(-c2ccccc2)oc2ccccc12
Potency [2]: > 92 µM (inactive)
Potency [3]: > 92 µM (inactive)
Potency [4]: > 92 µM (inactive)
Potency [5]: > 92 µM (inactive)
Potency [6]: > 92 µM (inactive)
Potency [7]: > 92 µM (inactive)

NO
activity change, negative = inhibition ([1]; at 38 µM (top of the series)): 6.61% (inactive)
activity change, negative = inhibition [8]: -5.23% (inactive)

C#C[C@]1(O)CC[C@H]2[C@@H]3CCc4cc(O)ccc4[C@H]3CC[C@@]21C
Potency [2]: > 92 µM (inactive)
Potency [4]: > 92 µM (inactive)
Potency [5]: > 92 µM (inactive)
Potency [7]: 25.5 µM (inactive)

O=C(O)[C@@H]1C[C@@H](C(=O)O)N1
Potency [9]: 31.6 µM (active)

N=C1N=C(N)c2cc3ccccc3cc21
Potency [2]: 62.7 µM (active)
Potency [3]: 32.2 µM (active)
Potency [5]: 54.6 µM (active)
Potency [7]: 33.3 µM (active)

N=c1ccn2c(n1)O[C@H]1[C@H](O)[C@@H](CO)O[C@H]12
Potency [9]: inactive

CN1CCc2cc(NC(=O)Nc3cccnc3)ccc21
activity change, negative = inhibition ([1]; at 38 µM (top of the series)): -1.43% (inactive)
activity change, negative = inhibition [8]: 4.73% (inactive)

CN1CCC[C@H]1c1cccnc1
Potency [2]: > 92 µM (inactive)
Potency [3]: > 92 µM (inactive)
Potency [4]: > 92 µM (inactive)
Potency [5]: > 92 µM (inactive)
Potency [6]: > 92 µM (inactive)
Potency [7]: > 92 µM (inactive)

Oc1cc2c(cc1O)CN(C(=S)NCCc1ccc(Cl)cc1)CCC2
Potency [9]: 12.6 µM (active) and 20 µM (active)
activity change, negative = inhibition [8]: -18.1% (inactive)

S=c1[nH]c2ccccc2s1
Potency [2]: > 92 µM (inactive)
Potency [3]: > 92 µM (inactive)
Potency [4]: > 92 µM (inactive)
Potency [5]: > 92 µM (inactive)
Potency [6]: > 92 µM (inactive)
Potency [7]: > 92 µM (inactive)

CC(=O)SCC[N+](C)(C)C
activity change, negative = inhibition ([1]; at 38 µM (top of the series)): 9.91% (inactive)
activity change, negative = inhibition [8]: 9.71% (inactive)

O=c1[nH]c2cc(C(F)(F)F)ccc2n1-c1cc(C(F)(F)F)ccc1O
activity change, negative = inhibition ([1]; at 38 µM (top of the series)): -14.9% (inactive)
activity change, negative = inhibition [8]: 7.55% (inactive)

Nc1ccc([N+](=O)[O-])cc1O
Potency [2]: > 92 µM (inactive)
Potency [3]: > 92 µM (inactive)
Potency [4]: > 92 µM (inactive)
Potency [5]: > 92 µM (inactive)
Potency [6]: > 92 µM (inactive)
Potency [7]: > 92 µM (inactive)

NC(=O)C(=O)O
activity change, negative = inhibition ([1]; at 38 µM (top of the series)): 0.648% (inactive)
activity change, negative = inhibition [8]: 5.77% (inactive)

O=C(O)Cc1ccc(-c2ccccc2)cc1
activity change, negative = inhibition ([1]; at 17.2 µM (top of the series)): 3.75% (inactive) and 6.11% (inactive)
activity change, negative = inhibition [8]: -2.29% [at 17.2 µM] (inactive) and -12.1% [at 17.2 µM] (inactive)

COc1cc(CNC(=O)CCCC/C=C/C(C)C)ccc1O
Potency [2]: > 92 µM (inactive)
Potency [3]: > 92 µM (inactive)
Potency [4]: > 92 µM (inactive)
Potency [5]: > 92 µM (inactive)
Potency [6]: > 92 µM (inactive)
Potency [7]: > 92 µM (inactive)

CCCCCCCC/C=C\CCCCCCCC(=O)NCCO
activity change, negative = inhibition [8]: -20.4% (inactive)

CCCOC(=O)c1ccc(O)cc1
Potency [2]: > 92 µM (inactive)
Potency [3]: > 92 µM (inactive)
Potency [4]: > 92 µM (inactive)
Potency [5]: > 92 µM (inactive)
Potency [6]: > 92 µM (inactive)
Potency [7]: > 92 µM (inactive)

O=C(O)c1ccccc1Nc1cccc(C(F)(F)F)c1
activity change, negative = inhibition ([1]; at 17.2 µM (top of the series)): -4.38% (inactive) and -13.2% (inactive)
activity change, negative = inhibition [8]: -44% [at 17.2 µM] (inactive)

O=C(O)c1cc(=O)c2ccccc2[nH]1
activity change, negative = inhibition ([1]; at 38 µM (top of the series)): 5.32% (inactive)
activity change, negative = inhibition [8]: 13.2% (inactive)

O=C1CN(/N=C/c2ccc([N+](=O)[O-])o2)C(=O)N1
Potency [2]: > 92 µM (inactive)
Potency [3]: 7.84 µM (active)
Potency [6]: > 92 µM (inactive)

Ic1ccc(N2CCN(Cc3c[nH]c4ncccc34)CC2)cc1
activity change, negative = inhibition [8]: 0.65% (inactive)

O=C(Nc1ccccc1)c1cc([N+](=O)[O-])ccc1Cl
activity change, negative = inhibition [8]: -5% (inactive)

O=C(O)/C=C\C(=O)O
Potency [2]: > 92 µM (inactive)
Potency [3]: > 92 µM (inactive)
Potency [4]: > 92 µM (inactive)
Potency [5]: > 92 µM (inactive)
Potency [6]: > 92 µM (inactive)
Potency [7]: > 92 µM (inactive)

COC1=C(OC)C(=O)c2ccccc2C1=O
Potency [9]: 3.98 µM (active)
activity change, negative = inhibition [8]: -8.88% (inactive)

N#C/C(=C\c1c[nH]c2ccccc12)C(=O)c1ccc(O)c(O)c1
activity change, negative = inhibition [8]: 0.356% (inactive)

CCCCCCCCCCCCCCCCCC(=O)O
Potency [2]: > 92 µM (inactive)
Potency [3]: > 92 µM (inactive)
Potency [4]: > 92 µM (inactive)
Potency [5]: > 92 µM (inactive)
Potency [6]: > 92 µM (inactive)
Potency [7]: > 92 µM (inactive)

CN(C)c1ccc(N=NS(=O)(=O)O)cc1
Potency [2]: > 92 µM (inactive)
Potency [4]: > 92 µM (inactive)
Potency [6]: > 92 µM (inactive)
Potency [7]: > 92 µM (inactive)

c1ccc2sc(SSc3nc4ccccc4s3)nc2c1
Potency [2]: > 92 µM (inactive)
Potency [3]: > 92 µM (inactive)
Potency [4]: > 92 µM (inactive)
Potency [5]: > 92 µM (inactive)
Potency [6]: > 92 µM (inactive)
Potency [7]: > 92 µM (inactive)

O=C(O)c1cc(O)c(O)c(O)c1
Potency [2]: > 92 µM (inactive)
Potency [5]: > 92 µM (inactive)
Potency [6]: > 92 µM (inactive)

Nc1nc2ccc([N+](=O)[O-])cc2s1
Potency [2]: > 92 µM (inactive)
Potency [3]: > 92 µM (inactive)
Potency [4]: > 92 µM (inactive)
Potency [5]: > 92 µM (inactive)
Potency [6]: > 92 µM (inactive)
Potency [7]: > 92 µM (inactive)

CN(C)CCC(c1ccc(Cl)cc1)c1ccccn1 (centres undefined)
Potency [2]: > 92 µM (inactive)
Potency [3]: > 92 µM (inactive)
Potency [4]: > 92 µM (inactive)
Potency [5]: > 92 µM (inactive)
Potency [6]: > 92 µM (inactive)
Potency [7]: > 92 µM (inactive)

NCCO
Potency [2]: > 92 µM (inactive)
Potency [3]: > 92 µM (inactive)
Potency [4]: > 92 µM (inactive)
Potency [5]: > 92 µM (inactive)
Potency [6]: > 92 µM (inactive)
Potency [7]: > 92 µM (inactive)

CC(C)NCC(O)COc1cccc2ccccc12 (centres undefined)
Potency [2]: > 92 µM (inactive)
Potency [4]: > 92 µM (inactive)
Potency [5]: > 92 µM (inactive)
Potency [6]: > 92 µM (inactive)
Potency [7]: > 92 µM (inactive)

OC[C@H]1O[C@@H](n2cnc3c(NC4CCCC4)ncnc32)[C@H](O)[C@@H]1O
activity change, negative = inhibition ([1]; at 17.2 µM (top of the series)): 4.32% (inactive)
activity change, negative = inhibition [8]: 7.15% [at 17.2 µM] (inactive)

Nc1ccc(O)c([N+](=O)[O-])c1
Potency [2]: > 92 µM (inactive)
Potency [3]: 20.7 µM (inactive)
Potency [4]: > 92 µM (inactive)
Potency [5]: > 92 µM (inactive)
Potency [6]: > 92 µM (inactive)
Potency [7]: > 92 µM (inactive)
